For 16 compounds, composite z-score and z-score results are on record in PubChem BioAssay.

Experiment [1] is described as follows: binders of probe aFSTL3 on microarray, primary screen, stem cell growth factor project, biochemical, small-molecule microarray, fluorescence 635/667 (AID 1064).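 Note: measures binding of the biotinylated anti-FSTL3 antibody to printed compounds.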 The following applies: higher = more signal.
The nature of experiment [2]: binders from COS7 lysate, DM2A8 probe, primary screen, torsin A project, cell lysate, small-molecule microarray, fluorescence 635/667 (AID 1065). The settings on record: higher = more signal, COS7 lysate expressing mutant human TOR1A.
Experiment [3] can be described thus: binders of probe aFGF2 on microarray, primary screen, stem cell growth factor project, biochemical, small-molecule microarray, fluorescence 635/667 (AID 1067).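 Note: measures binding of biotinylated aFGF2 protein to printed compounds on slides; z-score merges feature fluorescence and signal-to-noise across triplicate slides.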 The settings on record: higher = more signal.
Experiment [4] is described as follows: binders of probe aFGF10 on microarray, primary screen, stem cell growth factor project, biochemical, small-molecule microarray, fluorescence 635/667 (AID 1071).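 Note: score merges 667 nm spot intensity and signal to noise from triplicate slides.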 The settings on record: higher = more signal.
For experiment [5], the target named is Neurogenic locus notch homolog protein 2 (Homo sapiens) (UniProt Q04721). Nature of the experiment: Notch2 binders on small-molecule microarrays, primary screen, biochemical, small-molecule microarray, 635 nm fluorescence, stem cell growth factors (AID 1073). The following applies: Notch2 binding, higher = more signal.
Sequence of Neurogenic locus notch homolog protein 2 (Homo sapiens) (Q04721 whole entry, looked up, canonical isoform): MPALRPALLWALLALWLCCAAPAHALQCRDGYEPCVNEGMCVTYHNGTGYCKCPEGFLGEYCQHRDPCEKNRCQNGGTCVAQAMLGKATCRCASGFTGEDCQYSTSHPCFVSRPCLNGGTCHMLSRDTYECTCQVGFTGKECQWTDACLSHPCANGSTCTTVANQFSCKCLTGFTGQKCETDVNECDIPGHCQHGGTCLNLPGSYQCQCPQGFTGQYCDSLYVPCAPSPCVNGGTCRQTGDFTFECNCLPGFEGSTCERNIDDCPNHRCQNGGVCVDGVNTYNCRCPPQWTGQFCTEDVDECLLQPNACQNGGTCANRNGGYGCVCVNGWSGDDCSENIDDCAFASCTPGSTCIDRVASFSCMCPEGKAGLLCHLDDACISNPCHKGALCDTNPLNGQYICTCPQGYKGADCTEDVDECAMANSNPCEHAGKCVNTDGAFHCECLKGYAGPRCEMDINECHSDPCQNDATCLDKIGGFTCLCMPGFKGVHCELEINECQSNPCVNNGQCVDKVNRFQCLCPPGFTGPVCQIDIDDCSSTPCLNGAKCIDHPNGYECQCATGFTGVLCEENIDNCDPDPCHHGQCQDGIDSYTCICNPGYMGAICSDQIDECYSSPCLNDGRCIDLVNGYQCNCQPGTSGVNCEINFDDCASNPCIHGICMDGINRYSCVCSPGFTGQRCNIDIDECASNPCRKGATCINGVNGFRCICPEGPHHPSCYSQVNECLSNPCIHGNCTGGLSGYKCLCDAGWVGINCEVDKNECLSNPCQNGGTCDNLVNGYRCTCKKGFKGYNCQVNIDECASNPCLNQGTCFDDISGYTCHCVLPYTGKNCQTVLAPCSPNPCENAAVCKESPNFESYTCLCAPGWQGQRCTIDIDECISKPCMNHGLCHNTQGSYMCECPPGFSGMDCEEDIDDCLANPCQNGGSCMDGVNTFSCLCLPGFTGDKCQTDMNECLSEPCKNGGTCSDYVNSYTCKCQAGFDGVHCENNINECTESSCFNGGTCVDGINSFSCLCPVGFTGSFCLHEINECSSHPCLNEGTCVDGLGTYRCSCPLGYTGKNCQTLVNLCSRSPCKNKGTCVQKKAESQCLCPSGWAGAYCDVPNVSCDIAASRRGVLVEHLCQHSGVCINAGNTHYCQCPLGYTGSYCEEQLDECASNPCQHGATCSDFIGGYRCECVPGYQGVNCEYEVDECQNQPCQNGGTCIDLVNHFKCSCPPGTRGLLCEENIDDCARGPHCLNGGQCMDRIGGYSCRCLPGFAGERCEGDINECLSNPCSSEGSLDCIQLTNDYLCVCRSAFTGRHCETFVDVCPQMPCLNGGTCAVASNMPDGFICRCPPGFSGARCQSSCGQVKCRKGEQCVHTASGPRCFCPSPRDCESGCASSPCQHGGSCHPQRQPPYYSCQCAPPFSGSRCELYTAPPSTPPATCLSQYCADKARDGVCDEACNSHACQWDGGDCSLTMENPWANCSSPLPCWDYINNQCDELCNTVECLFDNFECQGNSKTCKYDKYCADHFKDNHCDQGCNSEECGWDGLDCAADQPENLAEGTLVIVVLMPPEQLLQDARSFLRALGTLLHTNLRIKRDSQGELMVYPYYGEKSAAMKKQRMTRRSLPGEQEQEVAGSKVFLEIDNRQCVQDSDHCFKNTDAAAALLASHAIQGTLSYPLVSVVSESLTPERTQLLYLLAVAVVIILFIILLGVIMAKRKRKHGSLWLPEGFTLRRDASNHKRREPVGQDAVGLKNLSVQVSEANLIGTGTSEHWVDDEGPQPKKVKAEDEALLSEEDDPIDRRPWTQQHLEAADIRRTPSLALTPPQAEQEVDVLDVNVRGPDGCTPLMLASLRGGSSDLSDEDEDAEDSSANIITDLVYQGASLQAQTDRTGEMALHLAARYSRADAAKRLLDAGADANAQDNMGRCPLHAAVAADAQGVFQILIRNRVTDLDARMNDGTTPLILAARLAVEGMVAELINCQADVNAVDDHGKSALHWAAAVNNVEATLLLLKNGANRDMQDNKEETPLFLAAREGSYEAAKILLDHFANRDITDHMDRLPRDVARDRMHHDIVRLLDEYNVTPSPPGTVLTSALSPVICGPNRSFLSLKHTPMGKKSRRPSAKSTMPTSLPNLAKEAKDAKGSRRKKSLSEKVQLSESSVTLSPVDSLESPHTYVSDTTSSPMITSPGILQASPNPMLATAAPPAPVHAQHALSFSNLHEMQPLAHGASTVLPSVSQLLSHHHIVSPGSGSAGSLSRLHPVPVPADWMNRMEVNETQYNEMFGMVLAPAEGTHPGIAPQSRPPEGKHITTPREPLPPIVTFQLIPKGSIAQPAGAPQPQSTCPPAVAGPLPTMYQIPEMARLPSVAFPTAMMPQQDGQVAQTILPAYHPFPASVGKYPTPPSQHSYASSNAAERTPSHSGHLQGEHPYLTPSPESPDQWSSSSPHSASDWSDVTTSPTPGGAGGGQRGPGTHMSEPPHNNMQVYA
Experiment [6] has as its target Pro-neuregulin-1, membrane-bound isoform (Homo sapiens) (UniProt Q02297). Nature of the experiment: NRG1 binders on small-molecule microarrays, primary screen, psychiatric disease protein project, biochemical, small-molecule microarray, fluorescence 635/667 (AID 1075).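 Note: score combines 667 nm spot fluorescence with signal to noise.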 The following applies: NRG1 binding, 635 nm fluorescence, higher = more signal.
In experiment [7] the test system is Neuregulin-1 EGF-like domain. As to the kind of experiment: binders of neuregulin-1 EGF-like domain, primary screen, biochemical, small-molecule microarray, 635 nm fluorescence (AID 1081).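 Note: binding of the protein to compounds printed on small-molecule microarray slides.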 The settings on record: small-molecule microarray binding, higher = more signal.
Experiment [8] in a line: FRG1 promoter luciferase signal modulators, primary screen, FRG1 inhibition for FSHD, cell-based, C2C12 myotubes, firefly/Renilla luciferase, luminescence (AID 1084). The settings on record: higher = more signal, called active from +8 up or from −8 down.
Experiment [9] can be described thus: binders of probe aFST on microarray, primary screen, stem cell growth factor project, biochemical, small-molecule microarray, fluorescence 635/667 (AID 1086).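 Note: score merges 667 nm fluorescence with signal-to-noise of each printed compound spot.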 The settings on record: higher = more signal.
The nature of experiment [10]: binders of probe aHhip on microarray, primary screen, stem cell growth factor project, biochemical, small-molecule microarray, fluorescence 635/667 (AID 1087).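 Note: score merges spot fluorescence at 667nm with spot signal to noise ratio.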 The settings on record: higher = more signal.

SMILES strings stand for the structures. The source made the active and inactive calls.

Sequence of Pro-neuregulin-1, membrane-bound isoform (Homo sapiens) (Q02297 whole entry, looked up, the tested form may be a part, canonical isoform): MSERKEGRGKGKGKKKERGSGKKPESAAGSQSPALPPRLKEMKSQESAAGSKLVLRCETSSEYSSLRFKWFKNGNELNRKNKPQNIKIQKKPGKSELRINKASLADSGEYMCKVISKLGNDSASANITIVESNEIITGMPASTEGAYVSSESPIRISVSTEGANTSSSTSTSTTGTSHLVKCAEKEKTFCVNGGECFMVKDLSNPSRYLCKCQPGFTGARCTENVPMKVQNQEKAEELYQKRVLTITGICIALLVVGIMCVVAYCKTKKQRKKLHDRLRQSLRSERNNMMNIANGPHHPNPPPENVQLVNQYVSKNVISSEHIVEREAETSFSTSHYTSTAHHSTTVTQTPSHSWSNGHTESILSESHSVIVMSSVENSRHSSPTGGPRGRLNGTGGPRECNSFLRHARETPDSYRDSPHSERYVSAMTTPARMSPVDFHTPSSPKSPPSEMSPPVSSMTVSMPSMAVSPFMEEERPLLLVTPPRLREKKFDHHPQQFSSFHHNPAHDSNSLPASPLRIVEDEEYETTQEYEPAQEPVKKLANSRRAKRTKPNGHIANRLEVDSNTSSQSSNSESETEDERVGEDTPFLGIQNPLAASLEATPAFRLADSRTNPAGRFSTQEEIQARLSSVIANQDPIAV

As to `C=CC[C@]1(C(=O)NCC(O)CO)N=C(c2ccc(OCCCO)cc2)O[C@H]1c1ccccc1` (stereo not given in full), the composite z-score in [1] is 1.28; in experiment [2], -0.012; in experiment [3], -0.118; in experiment [4], -0.843; in experiment [5], -0.502; in [6], 2.14. Moreover, the composite z-score in experiment [7] was 1.25; in [9] it was -0.0064; in experiment [10] it was -0.124. In experiment [8], the z-score is -1.1 (inactive).
On to `CN(C)c1ccc(C(O)C2C=CC3C(=O)NC(=O)C3N2Nc2ccc(Cl)cc2Cl)cc1` (stereo not given), for which the composite z-score in [1] is 0.649; in [2], -0.0467; in experiment [3], 0.021; in experiment [4] it was 0.294; in experiment [5], 0.879; in experiment [6] it was 1.18. The composite z-score in [7] was 1.11; in experiment [9], 1.38; in [10], 0.0677. For the same compound, the z-score in experiment [8] is 3.74 (inactive).
As to `O=C1O[C@@H](c2ccccc2)[C@@H](c2ccccc2)N2[C@@H](c3ccc(O)cc3)[C@]3(C(=O)Nc4ccccc43)[C@@H](C(=O)N3CCN(c4ncccn4)CC3)[C@H]12`, the composite z-score in experiment [1] was 0.0022; in experiment [2], 0.637; in experiment [3] it was 0.142; in [4], 0.0271; in experiment [5], -0.486; in experiment [6], 0.474. Further, the composite z-score in experiment [7] turned out to be 1.25; in experiment [9] it was 0.0944; in experiment [10] it was 0.0274. For the same compound, the z-score in experiment [8] was -3.02 (inactive).
`COC(=O)[C@@]1(Cc2ccc(OC)cc2)[C@H]2c3cc(C(=O)N(C)C)n(Cc4ccc(C)c(F)c4F)c3C[C@H]2CN1C(=O)c1ccccc1`: the composite z-score in experiment [1] is 0.372; in experiment [2] it was 0.251; in experiment [3], 0.162; in experiment [4], 0.315; in experiment [5], 0.498; in experiment [6] it was 0.57. Also, the composite z-score in [7] is 0.964; in [9], 0.588; in experiment [10], 0.21. In addition, in [8], the z-score is 0.803 (inactive).
Regarding `COc1cc2c(cc1OC)CN(C(=O)[C@@H]1[C@H]3C(=O)O[C@H](c4ccccc4)[C@H](c4ccccc4)N3[C@H](c3ccccc3OCCO)[C@@]13C(=O)Nc1ccccc13)CC2`, the composite z-score was -1.08 in experiment [1]; 1.04 in [2]; -0.148 in experiment [3]; 0.575 in experiment [4]; 0.803 in experiment [5]; 1.39 in experiment [6]. The composite z-score is 1.18 in experiment [7], -0.44 in experiment [9] and -0.702 in experiment [10]. Further, in experiment [8], the z-score was -0.268 (inactive).
As to `COc1ccc(C(O)C2C=CC3C(=O)N(C)C(=O)C3N2N2CCCCC2)cc1OCc1ccccc1` (stereo not given), the composite z-score in experiment [1] is 0.556; in experiment [2] it was -0.599; in experiment [3], -0.0135; in experiment [4] it was 0.49; in experiment [5], 1.57; in experiment [6], 1.52. Also, the composite z-score amounted to 1.27 in [7], 0.994 in [9] and 0.232 in [10]. In addition, the z-score in [8] is 0.451 (inactive).
As to `O=C/C=C/c1ccc(/C=C/c2ccccc2)cc1`, the composite z-score is 1.02 in [1]; 0.107 in [2]; -0.105 in experiment [3]; -0.324 in experiment [4]; -0.429 in experiment [5]; -0.422 in experiment [6]. The composite z-score in [7] is -0.34; in experiment [9], 0.204; in experiment [10], 0.154. In addition, the z-score in [8] is 3.71 (inactive).
In the case of `CCCC=C(CCC)[C@@H](NS(=O)(=O)c1ccc(-c2ccccc2)cc1)c1ccc(C(=O)OC)cc1`, the composite z-score was 0.184 in [1]; -0.337 in [2]; -0.0363 in experiment [3]; -0.198 in [4]; 0.268 in experiment [5]; -0.33 in [6]. Further, the composite z-score in [7] was -0.656; in experiment [9] it was -0.212; in experiment [10], -0.0994. For the same compound, the z-score in experiment [8] was 1.55 (inactive).
With `C[C@@H]1NC(=O)[C@H](Cc2ccccc2)NC(=O)[C@@]23C(=O)N[C@@H](Cc4ccccc4)C2[C@H](C)[C@@]2(C)O[C@H]2C3/C=C/C/C=C\CNC1=O` (stereo not given in full), the composite z-score is -0.191 in experiment [1]; -0.0483 in [2]; -0.111 in [3]; 0.0009 in [4]; -0.315 in experiment [5]; -0.318 in experiment [6]. Further, the composite z-score in experiment [7] was -0.603; in [9] it was -0.784; in [10], 0.122. Also, the z-score in experiment [8] is -0.225 (inactive).
As to `COc1cccc([C@H]2N[C@H](C(=O)O)CC[C@@H]2C)c1`, the composite z-score was -0.356 in experiment [1]; 0.0291 in experiment [2]; -0.0885 in experiment [3]; -0.42 in experiment [4]; 0.238 in [5]; -0.0739 in [6]. Also, the composite z-score was -0.212 in [7], 0.425 in experiment [9] and -0.127 in experiment [10]. Also, the z-score in experiment [8] is -0.0831 (inactive).
Turning to `CO[C@@H]1COC(=O)[C@H](C)NC(=O)CC=C[C@@H](C)[C@H](OC)COC(=O)[C@H](C)NC(=O)CC=C[C@H]1C`, the composite z-score in [1] was -0.348; in [2] it was 0.395; in experiment [3] it was -0.112; in [4] it was 0.269; in experiment [5], 0.208; in experiment [6], -0.0025. The composite z-score in [7] was 0.0912; in experiment [9] it was 0.0054; in [10], -0.146. Moreover, the z-score in experiment [8] is 0.0543 (inactive).
Turning to `O=C1C2C=CC(C(O)Cc3ccccc3)N(Nc3ccc([N+](=O)[O-])cc3)C2C(=O)N1c1ccccc1` (stereo not given), the composite z-score was 0.159 in experiment [1]; -0.0657 in experiment [2]; -0.06 in experiment [3]; 0.699 in experiment [4]; 1.15 in [5]; 1.83 in experiment [6]. Also, the composite z-score stood at 1.33 in experiment [7], 0.638 in [9] and 0.413 in experiment [10]. For the same compound, in experiment [8], the z-score is 1.19 (inactive).
`O=C(NCc1ccccc1)[C@@]1(CCS(=O)(=O)c2ccccc2)COC(c2ccc(OCCCO)cc2)=N1`: the composite z-score in experiment [1] is 0.971; in experiment [2], 0.985; in experiment [3], 0.0025; in experiment [4], 0.382; in experiment [5], 1.17; in experiment [6], 2.16. In addition, the composite z-score is 1.18 in [7], 0.662 in [9] and -0.15 in experiment [10]. In addition, the z-score in experiment [8] is -4.58 (inactive).
Regarding `CCCC=C(CCC)[C@@H](NC(=O)c1ccc(C(F)(F)F)cc1)c1ccccc1`, the composite z-score in experiment [1] was -0.0795; in experiment [2], 0.333; in experiment [3], -0.0483; in experiment [4], -0.195; in [5], 0.237; in experiment [6] it was -0.256. In addition, the composite z-score in experiment [7] is 0.113; in [9] it was 0.587; in experiment [10] it was -0.0296. In [8], the z-score was 2.78 (inactive).
On to `[N-]=[N+]=NCc1ccccc1C[C@]1(C(N)=O)N=C(c2ccc(OCCCO)cc2)O[C@H]1c1ccccc1CN=[N+]=[N-]`, for which the composite z-score was found to be 1.15 in experiment [1]; 1.14 in experiment [2]; 0.128 in experiment [3]; 0.616 in [4]; 1.09 in [5]; 1.74 in experiment [6]. Besides, the values for the composite z-score in experiment [7], in experiment [9] and in [10] were 1, 0.823 and -0.3, respectively. In experiment [8], the z-score is -1.55 (inactive).
As to `COCCOC(=O)N1C(=O)[C@@]2(c3cc(C#CC4=CCCCC4)ccc31)[C@H](C(=O)NC[C@H](O)c1ccccc1)[C@H]1C(=O)O[C@H](c3ccccc3)[C@H](c3ccccc3)N1[C@@H]2c1ccc(OCCO)cc1`, the composite z-score in experiment [1] was -0.409; in experiment [2], 0.782; in experiment [3], -0.0566; in experiment [4] it was 0.478; in experiment [5], 1.26; in experiment [6], 1.12. Besides, the composite z-score is 1.26 in experiment [7], 0.575 in [9] and -0.0645 in experiment [10]. For the same compound, the z-score in [8] was 0.916 (inactive).
